Data published in PubChem BioAssay (NCATS).
Values without a mark were called inactive. Inconclusive results are not listed. Activity calls are given as the source filed them. The call rests on the fitted dose curve; in most records, active means well fitted curve in the direction sought with a large enough effect; inconclusive means small, poorly fitted or top-dose-only effect, or another doubt; inactive means no such curve, though single readings can be large; an effect the other way counts as inactive or inconclusive.

assay: Cell Viability - LYMP1-003 - Assay at 24 hr (AID 963); conditions: LYMP1-003 lymphoblastoid cell viability; series mostly up to 92.2 µM; viability change, negative = cytotoxic: at the top concentration;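 further: plate controls were DMSO only for no effect and tetraoctylammonium bromide positive control for full effect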
In short: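 Acute toxicity in LYMP1-003 lymphoblastoid cells: 24 hr compound treatment at 37 C, ATP measured with CellTiter-Glo after 30 min at room temperature. AC50 derived by fitting the Hill equation to qHTS titrations.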

Structure (SMILES) | viability change, negative = cytotoxic [%]
O=C(O)C(Br)Br | -1.6
Cc1ccc(OP(=O)(Oc2ccc(C)cc2)Oc2ccc(C)cc2)cc1 | -2.66
Oc1c(Cl)c(Cl)cc(Cl)c1Cl | 3.25
Nc1ccc(Cc2ccc(N)c(Cl)c2)cc1Cl | -7.56
CN(C)c1ccc(N(C)C)cc1 | -9.23
Brc1ccc(Oc2ccc(Br)cc2Br)c(Br)c1 | 2.7
O=[N+]([O-])c1c(Cl)c(Cl)c(Cl)c(Cl)c1Cl | -4.68
ClCC(Cl)Cl | -0.244
O=[N+]([O-])c1ccc(O)c([N+](=O)[O-])c1 | -5.02
CC(C)[N+](=O)[O-] | -2.67
CCCC[N+](=O)[O-] | 4.16
Cc1cc(-c2cc(C)c(N)c(C)c2)cc(C)c1N | 0.382
Nc1cc(Cl)ccc1O | -25.1
CCN(N=O)C(N)=O | -5.79
N#CC(Cl)(Cl)Cl | -2.51
CCCCC(CC)COC(=O)c1ccc(C(=O)OCC(CC)CCCC)c(C(=O)OCC(CC)CCCC)c1 (stereo unspecified) | -5.74
O=C(O)C(Br)CBr (stereo unspecified) | -13.3

Structure (SMILES) | viability change, negative = cytotoxic [%]
O=[N+]([O-])c1ccccc1CCl | -11.9
Cc1cc(C)cc(OP(=O)(Oc2cc(C)cc(C)c2)Oc2cc(C)cc(C)c2)c1 | -5.5
N#CC(Br)Br | 1.43
O=C(O)C(Cl)Br (stereo unspecified) | -1.02
COP(=S)(OC)SCn1nnc2ccccc2c1=O | 2.07
Nc1ccc([N+](=O)[O-])cc1N | -16.4
O=C(O)c1cccc(Cl)c1 | -1.05
Cc1cc(N=Nc2ccccc2C)ccc1N | -13.2
OCCCCO | -0.979
O=[N+]([O-])c1cc(Cl)c(Cl)c(Cl)c1 | 1.47
CC(C)(COCC1CO1)COCC1CO1 (stereo unspecified) | -2.44
Cc1ccc2c(c1N)C(=O)c1ccccc1C2=O | -8.14
COc1ccccc1N | -5.26
c1ccc(N=NNc2ccccc2)cc1 | -7.53
COC(C)(C)C | -2.52
C(CCOCC1CO1)COCC1CO1 (stereo unspecified) | -13.6
O=[N+]([O-])/C=C/c1ccccc1 | -8.4

assay: Cell Viability - LYMP1-003 - Assay at 40 hr (AID 964); conditions: LYMP1-003 lymphoblastoid viability; series mostly up to 92.2 µM; activity change, negative = cytotoxic: at the top concentration; further: nearly all actives have a fitted effect of over 60% in size; further: potency means the concentration at half of the fitted maximal effect; on activity change, negative = cytotoxic: on the % scale 0 is the no-effect control and ±100 the full control effect
In short: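 This qHTS cytotoxicity screen treats human lymphoblastoid cells (LYMP1-003) with compounds for 40 hr and quantifies cellular ATP via luciferase luminescence.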

Structure (SMILES) | activity change, negative = cytotoxic [%] | Potency
Cc1ccc(OP(=O)(Oc2ccc(C)cc2)Oc2ccc(C)cc2)cc1 | -8.96 | –
Oc1c(Cl)c(Cl)cc(Cl)c1Cl | -8.74 | –
Nc1ccc(Cc2ccc(N)c(Cl)c2)cc1Cl | -22 | –
CN(C)c1ccc(N(C)C)cc1 | -19.2 | –
Brc1ccc(Oc2ccc(Br)cc2Br)c(Br)c1 | -1.85 | –
CN1CSC(=S)N(C)C1 | – | 39.8 µM (active)
CC(C)Br | -7.8 | –
O=[N+]([O-])c1ccc(O)c([N+](=O)[O-])c1 | -17.3 | –
CC(C)[N+](=O)[O-] | 5.84 | –
CCCC[N+](=O)[O-] | -12.1 | –
Cc1cc(-c2cc(C)c(N)c(C)c2)cc(C)c1N | -11.1 | –
CCN(N=O)C(N)=O | -4.85 | –
N#CC(Cl)(Cl)Cl | -9.91 | –
CCCCC(CC)COC(=O)c1ccc(C(=O)OCC(CC)CCCC)c(C(=O)OCC(CC)CCCC)c1 (stereo unspecified) | -9.06 | –
O=C(O)C(Br)CBr (stereo unspecified) | -26.2 | –
Nc1c(Br)cc([N+](=O)[O-])cc1[N+](=O)[O-] | -19.6 | –
O=[N+]([O-])c1ccccc1CCl | -6.85 | –
Cc1cc(C)cc(OP(=O)(Oc2cc(C)cc(C)c2)Oc2cc(C)cc(C)c2)c1 | -8.52 | –
N#CC(Br)Br | -13.4 | –
O=C(O)C(Cl)Br (stereo unspecified) | -8.28 | –
COP(=S)(OC)SCn1nnc2ccccc2c1=O | 8.02 | –
O=C(O)c1cccc(Cl)c1 | -4.44 | –
OCCCCO | 7.55 | –
O=[N+]([O-])c1cc(Cl)c(Cl)c(Cl)c1 | -5.38 | –
CC(C)(COCC1CO1)COCC1CO1 (stereo unspecified) | -24 | –
Cc1ccc2c(c1N)C(=O)c1ccccc1C2=O | -0.814 | –
CC(C)(C)OOC(=O)c1ccccc1 | -7.71 | –
COC(C)(C)C | -12.7 | –
O=[N+]([O-])/C=C/c1ccccc1 | -6.54 | –

assay: Cell Viability - LYMP2-003 (AID 965); conditions: LYMP2-003 lymphoblastoid cell viability; series mostly up to 92.2 µM; activity change, negative = cytotoxicity: at the top concentration;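 further: cells exposed to compounds for 24 h before reading; nearly all actives have a fitted effect of over 50% in size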; further: potency means the concentration at half of the fitted maximal effect;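 on activity change, negative = cytotoxicity: 0% = DMSO only and full effect = 92 µM tetraoctylammonium bromide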
In short: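 Human lymphoblastoid cells (2500/well) were pre-incubated 5 hr at 37 C, then exposed to compounds over a concentration range for 24 hr at 37 C. Intracellular ATP was read by CellTiter-Glo luminescence; AC50 came from Hill-equation fits.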

Structure (SMILES) | activity change, negative = cytotoxicity [%] | Potency
O=C(O)C(Br)Br | -12.3 | –
Cc1ccc(OP(=O)(Oc2ccc(C)cc2)Oc2ccc(C)cc2)cc1 | 6.69 | –
Oc1c(Cl)c(Cl)cc(Cl)c1Cl | 10.3 | –
Nc1ccc(Cc2ccc(N)c(Cl)c2)cc1Cl | 10.2 | –
Brc1ccc(Oc2ccc(Br)cc2Br)c(Br)c1 | 11.6 | –
O=[N+]([O-])c1c(Cl)c(Cl)c(Cl)c(Cl)c1Cl | -2.18 | –
CN1CSC(=S)N(C)C1 | – | 31.6 µM (active)
ClCC(Cl)Cl | 18.8 | –
C=CC(=O)OCCO | – | 50.1 µM (active)
CC(C)Br | 11 | –
O=[N+]([O-])c1ccc(O)c([N+](=O)[O-])c1 | 27.4 | –
CC(C)[N+](=O)[O-] | 15.9 | –
CCCC[N+](=O)[O-] | 8.05 | –
Cc1cc(-c2cc(C)c(N)c(C)c2)cc(C)c1N | 11.6 | –
Nc1cc(Cl)ccc1O | -6.74 | –
CCN(N=O)C(N)=O | 13.5 | –
N#CC(Cl)(Cl)Cl | 7.13 | –
CCCCC(CC)COC(=O)c1ccc(C(=O)OCC(CC)CCCC)c(C(=O)OCC(CC)CCCC)c1 (stereo unspecified) | -0.67 | –
O=C(O)C(Br)CBr (stereo unspecified) | -11.5 | –

Structure (SMILES) | activity change, negative = cytotoxicity [%] | Potency
Nc1c(Br)cc([N+](=O)[O-])cc1[N+](=O)[O-] | 1.55 | –
O=[N+]([O-])c1ccccc1CCl | 1.45 | –
Cc1cc(C)cc(OP(=O)(Oc2cc(C)cc(C)c2)Oc2cc(C)cc(C)c2)c1 | -5.16 | –
N#CC(Br)Br | -26.3 | –
O=C(O)C(Cl)Br (stereo unspecified) | 8.56 | –
COP(=S)(OC)SCn1nnc2ccccc2c1=O | -2.22 | –
Nc1ccc([N+](=O)[O-])cc1N | -4.08 | –
O=C(O)c1cccc(Cl)c1 | 4.76 | –
Cc1cc(N=Nc2ccccc2C)ccc1N | -3.2 | –
OCCCCO | 3.86 | –
O=[N+]([O-])c1cc(Cl)c(Cl)c(Cl)c1 | 7.04 | –
CC(C)(COCC1CO1)COCC1CO1 (stereo unspecified) | -17 | –
Cc1ccc2c(c1N)C(=O)c1ccccc1C2=O | -8.96 | –
COc1ccccc1N | 15.5 | –
CC(C)(C)OOC(=O)c1ccccc1 | -3.34 | –
c1ccc(N=NNc2ccccc2)cc1 | 4.2 | –
COC(C)(C)C | 14.7 | –
C(CCOCC1CO1)COCC1CO1 (stereo unspecified) | -15.6 | –
CN(C)c1ccc(N)cc1 | – | 50.1 µM (active)
